Sampled rows, rich in hits. Any-hit rate of the full collection: about 1.4%.
Mtb hypoxia rep: inhibitors of hypoxia-regulated fluorescent reporter in Mycobacterium tuberculosis. fluorescence inhibition, % (no concentration beside the values). M. tuberculosis hypoxia-regulated fluorescent reporter, fluorescence. hit rate 0.1% among 300,000; in the data active = fluorescence inhibition mostly above about 23%, no sharp cut-off; inactive = mostly below about 17%
RecA splice inh: Mtb RecA intein splicing inhibition. cell-free RecA intein splicing, fluorescence. inhibition, % (test concentration not listed). hit rate 0.75% among 290,000. AID 2221; in the data active = inhibition above about 30%; inconclusive = no clear call, values can overlap the other calls;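 also: 0% = vehicle wells and 100% = reference inhibitor control wells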
Target sequence (P9WHJ3 whole entry, looked up, canonical isoform): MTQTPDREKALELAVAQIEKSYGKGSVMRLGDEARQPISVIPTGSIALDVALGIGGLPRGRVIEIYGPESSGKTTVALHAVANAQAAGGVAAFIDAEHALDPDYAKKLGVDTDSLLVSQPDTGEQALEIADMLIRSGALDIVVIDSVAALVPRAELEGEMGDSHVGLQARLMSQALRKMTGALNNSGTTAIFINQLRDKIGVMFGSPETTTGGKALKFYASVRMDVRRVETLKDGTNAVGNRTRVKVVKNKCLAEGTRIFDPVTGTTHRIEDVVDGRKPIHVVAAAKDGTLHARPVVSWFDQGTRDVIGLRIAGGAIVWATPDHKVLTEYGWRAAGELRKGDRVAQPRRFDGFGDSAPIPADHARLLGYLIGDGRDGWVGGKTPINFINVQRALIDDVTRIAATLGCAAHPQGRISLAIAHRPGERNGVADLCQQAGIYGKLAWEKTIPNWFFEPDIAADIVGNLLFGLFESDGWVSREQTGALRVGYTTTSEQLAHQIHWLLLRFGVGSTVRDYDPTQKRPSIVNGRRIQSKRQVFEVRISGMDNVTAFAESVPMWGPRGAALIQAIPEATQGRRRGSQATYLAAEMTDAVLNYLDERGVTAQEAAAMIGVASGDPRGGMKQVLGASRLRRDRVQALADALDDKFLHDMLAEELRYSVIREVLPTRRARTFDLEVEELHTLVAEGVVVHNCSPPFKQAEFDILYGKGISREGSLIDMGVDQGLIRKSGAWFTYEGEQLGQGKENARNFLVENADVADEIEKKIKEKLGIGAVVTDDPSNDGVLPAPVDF
BJeLR lethal: kills HRASV12-expressing BJeLR cells; inhibition, % (no concentration beside the values); hit rate 0.17% among 300,000; BJeLR (HRASV12) viability, CellTiter-Glo ATP luminescence, 48 h; in the data active = inhibition above about 50%; inconclusive = no clear call, values can overlap the other calls
PrPC TRFRET: cell surface PrPC inhibition, primary TR-FRET screen. TR-FRET read-out. P04156. hit rate 0.43% among 370,000. inhibition, % at 13.8 µM. AID 720596; in the data active = inhibition above about 24%; also: 0% = median of the test wells and 100% = reference compound wells
PrP 5UTR inh: inhibition of PrP 5' UTR reporter expression | inhibition, % (concentration not given with the values) | cell-based PrP 5' UTR mRNA reporter, plate reader | hit rate 0.35% among 340,000; in the data active = inhibition above about 52%; also: 0 = median of the neutral control wells
3CLpro inhibitor: SARS-CoV 3CLpro protease inhibition | recombinant SARS-CoV 3CLpro, quenched FRET peptide cleavage | inhibition, % at 6 µM | hit rate 0.14% among 290,000 | AID 1706; in the data active = inhibition above about 12%
GFP chromophore: counter-screen: blocks GFP chromophore formation | hit rate 83% among 2,100 | shares compounds with RecA splice inh | EC50, µM | cell-free GFP chromophore formation, fluorescence; call rule not given here
Numbers without * were called inactive; u = inconclusive; x = not tested or not shown.

SMILES	Mtb hypoxia rep	RecA splice inh	BJeLR lethal	PrPC TRFRET	PrP 5UTR inh	3CLpro inhibitor	GFP chromophore
COc1ccc(NC(=S)Nc2ccc3nsnc3c2)cc1	9.4	40.2*	8.7	-1.9	-24.9	8.3	>38
CC(=NNC(=O)c1cccc(Cl)c1)c1cccc(NC(=O)c2ccco2)c1	5.8	x	x	x	x	x	x
CC1=NN(Cc2ccccc2)C(=O)/C1=C\c1ccc(N(C)C)cc1	-2.0	93.9*	5.2	-2.6	-8.9	1.7	u
Oc1ccc(NC(=S)N=Nc2c(O)[nH]c3ccc(Br)cc23)cc1	0.4	67.5*	4.2	-14.8	-7.8	-2.1	>38
CCOc1ccccc1CNc1ccc(O)cc1	2.3	81.6*	-0.3	-13.1	-28.9	2.9	23.5*
Cc1c(C(c2cccc([N+](=O)[O-])c2O)c2c(C)n(C)n(-c3ccccc3)c2=O)c(=O)n(-c2ccccc2)n1C	-3.6	-4.1	x	-4.6	-13.2	-1.9	x
COC(=O)N/N=C\c1ccc(OC(=O)c2ccco2)cc1	x	39.6*	-4.7	-2.5	-48.0	-1.0	>38
CCN1C(=O)CSC1=NS(=O)(=O)c1ccccc1	-0.9	x	x	x	x	x	x
CC(C)[C@H](NC(=O)Nc1ccc(Oc2ccccc2)cc1)C(=O)O	x	62.0*	1.7	3.5	-19.3	-3.0	>38
CC1=CSC(=C(C#N)C(=O)N2CCOCC2)N1c1ccccc1	0.2	x	x	x	x	x	x
Cc1ccc(-n2nnc3c(SCC(=O)NCC4CCCO4)ncnc32)cc1 (stereo not given)	6.3	39.6*	16.6	x	-9.2	6.5	>38
COC(=O)Cc1[nH]nc2c1C(C1C=CCCC1)C(C#N)=C(N)O2 (stereo not given)	15.1	6.8	-13.2	-5.1	-12.8	-2.0	x
COc1cccc(/C=C2\SC(=S)N(CCCC(=O)N(CCO)c3ccccc3)C2=O)c1	7.8	37.4*	55.1*	-1.5	8.0	4.0	31.9*
CCCc1ccc(/C=C2\C(=O)c3ccccc3C(O)=C2C(=O)OCC)cc1	x	36.2*	25.9	x	x	3.7	10.2*
CN(C)CCCNC(=O)c1ccc(C=NO)nc1	7.2	x	x	x	x	x	x
CCOC(=O)C1=C(C)NC(=O)NC1c1ccc(OC(=O)c2ccco2)c(OC)c1 (stereo not given)	5.8	6.2	5.7	2.7	-2.9	-3.4	x
O=C1c2ccccc2OC2(C=Cc3ccccc3O2)N1Cc1ccccc1 (stereo not given)	-1.1	31.6*	8.9	1.2	-18.6	5.4	>38
COC(=O)[C@]1(C)NC(c2ccc(-c3ccc(F)cc3)cc2)C2C(=O)N(C)C(=O)C21 (stereo not given in full)	14.6	x	x	x	x	x	x
CS(=O)(=O)n1nc(-c2ccc(Cl)cc2)nc1N	15.7	5.9	5.2	2.3	-24.8	2.1	x
CCCc1[nH][nH]c(=O)c1C(c1ccc(Cl)cc1)C(C#N)C#N (stereo not given)	2.3	69.9*	9.9	1.8	-13.8	1.3	17.7*
O=c1c2c3c(sc2ncn1N=Cc1ccc(Br)o1)CCCC3	4.3	x	x	x	x	x	x
Cc1[nH]nc2c1[C@@H](c1ccccc1[N+](=O)[O-])C(C#N)=C(N)O2	7.7	-0.3	0.1	11.4	2.5	-4.2	x
O=C(C[n+]1ccccc1)NN=Cc1ccco1	3.1	x	x	x	x	x	x
Cc1[nH]n(-c2ccccc2)c(=O)c1C(c1cccc([N+](=O)[O-])c1)c1c(C)[nH]n(-c2ccccc2)c1=O	10.7	84.9*	-4.6	-8.2	-27.8	-0.9	4.8*
CN1CCc2nc(SCC(=O)Nc3ccc(OC(F)(F)F)cc3)c(C#N)c(-c3cccs3)c2C1	5.6	88.3*	-10.7	-0.3	-58.7	1.7	3.88*
Nc1ccc(N)c(C(=O)O)c1	x	56.8*	-5.8	x	5.8	x	9.73*
Nc1ccccc1S(=O)(=O)NC1=NCCCCC1	13.0	30.0*	7.8	-2.1	-9.4	2.9	>38
CC(=O)C1=C(C)OC(N)=C(C#N)C1c1ccco1 (stereo not given)	14.5	4.5	1.5	-4.3	-4.7	-6.6	x
COc1ccc(C=C(c2nc3ccccc3s2)c2nc3ccccc3s2)cc1O	-1.2	59.7*	-16.6	-14.3	-36.5	-0.1	>38

High-throughput results deposited in PubChem by several laboratories.
